Assay results as given in the supplement of paper PMC7156485.
Unmarked numbers belong to inactive results.

system: HCC1569; test: H1.0 immunofluorescence intensity relative to DMSO (% of DMSO); higher = stronger H1.0 induction, active = 140 or more; conditions: concentration: 10 µM; 24 h
Outline: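 For HCC1569 and TDF cells, compounds at 10 µM were applied for 24 h at 37 °C in triplicate in 384-well plates. Cells were fixed in 3.7% formaldehyde, stained for H1.0 and with DAPI, and imaged at ×10 over six fields per well. The endpoint, H1.0 nuclear intensity or cell number, is shown as percent of the plate control using the median of replicates. Positional effects were smoothed for HCC1569 only.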
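Note: TDF is a line of transformed human dermal fibroblasts of mesenchymal origin.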

Row | SMILES | H1.0 immunofluorescence intensity
1 | O=C(Nc1cccc(C(F)(F)F)c1)Nc1cc(S(=O)(=O)NC2CC2)ccc1-c1ccsc1 | 130
2 | Nc1ncnc2c1nc(Sc1ccc(Cl)cc1)n2C1OC2COP(=O)([O-])OC2C1O.[Na+] (configuration not stated) [8-(4-Chlorophenylthio)-cAMP sodium] | 85.1
3 | CCCCCC=CCC=CC=CC=CC(SCC(N)C(=O)O)C(O)CCCC(=O)O (configuration not stated) [Leukotriene E4] | 102
4 | CC[C@@]1(O)C(=O)OCc2c1cc1n(c2=O)Cc2cc3c(CN(C)C)c(O)ccc3nc2-1 | 142 (active)
5 | N[C@@H](Cc1cc(I)c(Oc2cc(I)c(O)c(I)c2)c(I)c1)C(=O)O [L-thyroxine] | 96.6
6 | CCCCCCCCCCCCCCCCOCC(COP(=O)([O-])OCC[N+](C)(C)C)OC(=O)NC (configuration not stated) | 101
7 | OC(CS)C(O)CS (configuration not stated) | 102
8 | COc1cc2ncnc(Nc3ccc(O)c(Br)c3)c2cc1OC [JAK3 Inhibitor II] | 127
9 | CC12CCC3c4ccc(O)cc4CCC3C1CCC2O (configuration not stated) [Estradiol] | 121
10 | CCC1=C(C)CN(C(=O)NCCc2ccc(S(=O)(=O)NC(=O)NC3CCC(C)CC3)cc2)C1=O (configuration not stated) [Glimepiride] | 106
11 | Cl.O=c1n(CCCN2CCN(c3cccc(Cl)c3)CC2)nc2ccccn12 [Trazodone hydrochloride] | 101
12 | CC(=O)OC1CC2(C)C(CC(O)C3C4(C)CCC(O)C(C)C4CCC32C)C1=C(CCC=C(C)C)C(=O)[O-].[Na+] (configuration not stated) [Fusidic acid sodium] | 83.5
